From PubChem BioAssay
Calb FLC = affects C. albicans growth with fluconazole; C. albicans CaCi-2 (fluconazole-resistant clinical isolate) + fluconazole, Alamar Blue growth, 48 h; growth inhibition, % (concentration not given with the values); actives 0.57% (n = 300,000);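 active = growth inhibition above about 58% in most replicates, limit read from the data, passing the limit was not always enough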;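 also: all wells also contain fluconazole at 8 µg/ml as a sub-toxic cotreatment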
IDE inh = cellular human IDE inhibition; P14735; HEK cells, FAbetaB cleavage, fluorescence polarization; inhibition, % at 5.59 µM; actives 0.41% (n = 320,000); AID 434962;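 active = percent inhibition above the average of all tested compounds plus 3 SD, set per screening campaign, cut at about 16% in these data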;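 also: IDE supplied by intact live HEK cells; FP after avidin binding of uncleaved biotin substrate so inhibition keeps polarization high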
TPT1 inhibitor = blocks Candida albicans tRNA 2'-phosphotransferase | recombinant caTPT1, FP RNA substrate dephosphorylation | inhibition, % at 5 µM | actives 0.81% (n = 300,000) | AID 1962;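 active = inhibition above the mean of all tested compounds plus 3 SD, set per screening campaign, cut at about 24% in these data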
IDE cell activ = IDE (human) activation, cell-based | HEK cells, FAbeta-B cleavage, fluorescence polarization; 0% vehicle, 100% cell-free pure enzyme wells | actives 0.073% (n = 340,000) | activation, % at 5.96 µM | AID 493087;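 active = activation above the mean of all tested compounds plus 3 SD, set per screening campaign, cut at about 17% in these data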
Rin1-Abl PPI inh = inhibitors of human Rin1-Abl protein interaction; TR-FRET Rin1/Abl binding, biochemical; inhibition, % at 7.35 µM; actives 0.4% (n = 360,000); in the data active = inhibition above about 5%, passing the limit was not always enough
Rpn11 inh = blocks the human proteasome subunit Rpn11; O00487; human 26S proteasome, Ub4-pepOG fluorescence polarization; 20S core pre-blocked with epoxomicin; AID 588493; inhibition, % at 20 µM; actives 0.59% (n = 360,000);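 active = inhibition at 20 µM, scaled to each plate's controls, above about 33%, limit read from the data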
Target sequence (O00487 whole entry, looked up): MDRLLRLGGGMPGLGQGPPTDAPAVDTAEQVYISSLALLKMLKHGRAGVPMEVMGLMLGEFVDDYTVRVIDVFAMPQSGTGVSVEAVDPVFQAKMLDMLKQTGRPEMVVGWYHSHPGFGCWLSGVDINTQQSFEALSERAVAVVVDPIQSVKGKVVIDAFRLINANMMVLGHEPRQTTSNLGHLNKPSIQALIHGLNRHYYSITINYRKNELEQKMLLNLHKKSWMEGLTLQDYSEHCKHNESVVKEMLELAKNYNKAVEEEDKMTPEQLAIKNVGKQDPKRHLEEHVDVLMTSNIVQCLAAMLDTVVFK
Rin1 Abl conf = Rin1-Abl interaction inhibition confirmation | shares compounds with Rin1-Abl PPI inh | TR-FRET Rin1-Abl binding, purified proteins | inhibition, % at 7.35 µM | actives 49% (n = 1,300) | AID 602124
GFP quench = counter-screen for Rin1-Abl inhibitors: GFP fluorescence quenchers | inhibitors/quenchers counterscreen | shares compounds with Rin1-Abl PPI inh | inhibition, % at 6.75 µM | actives 8.5% (n = 1,300);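 also: ABL1-eGFP fusion protein alone without its partner RIN1-SBP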
GFP quench DR = GFP fluorescence interference dose response; shares compounds with Rin1-Abl PPI inh; GFP fluorescence interference/quenching counterscreen; IC50, µM; 230 tested, under 10 active; AID 602182; call rule not given here;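 also: ABL1-eGFP fusion protein alone without its RIN1 binding partner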
Numbers stand for hits; i = inactive; nt = not tested or not shown; ! = not confirmed by another sample. Only some compounds are listed: those with a hit (about 2.3% of all), similar ones and a draw of the others. Rule as the data show it, unless noted: active = inhibition above about 6.5%; inactive = the rest.

SMILES	Calb FLC	IDE inh	TPT1 inhibitor	IDE cell activ	Rin1-Abl PPI inh	Rpn11 inh	Rin1 Abl conf	GFP quench	others
Cc1ccc(CSc2ccc(S(=O)(=O)N3CCCC3)cn2)cc1	nt	i	nt	i	i	i	nt	nt
Cc1cccc(OCCn2c(=O)oc3ccc(C)cc32)c1	i	i	i	i	5.8	i	i	i
CC(=O)c1nnn(-c2cccc(C#N)c2)c1C	i	i	i	i	i	i	nt	nt
O=C(CCNC(=O)C1CCN(S(=O)(=O)c2ccc(F)cc2)CC1)NCc1ccc(Cl)cc1	i	i	i	i	i	i	nt	nt
COc1ccccc1Cn1c(C)c(C(=O)NCc2ccco2)sc1=O	nt	nt	nt	nt	i	i	nt	nt
CC(=O)Nc1ccc(C=C(C#N)c2ccc(C)cc2)cc1	nt	nt	nt	nt	i	i	nt	nt
Cc1ccc(S(=O)(=O)N2C[C@H]3[C@H]4C(=O)N(c5ccccc5)C(=O)[C@H]4CC(=O)[C@H]3[C@@H]2c2cccc3ccccc23)cc1	nt	nt	nt	nt	48	i	i	i
Cc1cc(O)ccc1C1(c2ccc(O)cc2C)OC(=O)c2ccccc21	i	i	i	i	i	i	nt	nt
O=C(Nc1cccc2nsnc12)C1CC(=O)N(c2ccccc2)C1 (stereo not drawn)	i	i	i	i	10	i	i	i
Cc1cccc(C)c1NC(=O)CN(C)C(=O)c1ccc2c(=O)n3c(nc2c1)CCC3	nt	i	nt	i	i	i	nt	nt
CC(=O)c1c(C)[nH]c(C(=O)Nc2ccc(Cl)c(S(=O)(=O)N(C)C)c2)c1C	i	i	i	i	i	i	nt	nt
CCCCCC1NC(=O)NC1CCCCCC(=O)O (stereo not drawn)	i	i	i	i	14.0	i	14.1	i
C=CCn1c(-c2ccccc2)c[nH]c1=S	i	i	i	i	i	i	nt	nt
CCCCCN(C(=O)CCC(=O)OCC(=O)c1ccc(C(C)(C)C)cc1)c1c(N)n(CCCC)c(=O)[nH]c1=O	i	i	i	i	i	i	nt	nt
COc1ccc(CCCc2nnc(SCC(=O)Nc3nccs3)n2C)cc1C	i	i	i	i	8.4	i	i	i
COc1cc(C(=O)OCC(=O)Nc2ccc(S(=O)(=O)N3CCCC3)cc2)cc(OC)c1OC	nt	i	nt	i	18	i	30	i	GFP quench DR=i
Cc1ccc(Cn2c(Cc3ccccc3)nc3ccccc32)cc1	i	i	i	i	i	i	nt	nt
COc1ccc(NC(=O)C2(C)Cc3c(-c4cccc(C(N)=O)c4)ccnc3O2)cc1 (stereo not drawn)	nt	nt	nt	nt	10	i	i	i
CCOC(=O)N1CCc2c(sc3ncn(Cc4ccc(F)cc4)c(=O)c23)C1	i	i	i	i	i	i	nt	nt
CCOC(=O)CCCCC(=O)c1[nH]c(=O)[nH]c1CSc1nc2ccccc2[nH]1	i	i	i	i	84	i	88	i	GFP quench DR=i
Cc1cc(N2C(=O)C(O)=C(C(=O)c3ccc(C)o3)C2c2cccs2)no1 (stereo not drawn)	i	i	i	i	i	i	nt	nt
CCOC(=O)N1CCN(CCC(=O)Nc2cccc(Br)c2)CC1	i	i	i	i	6.2!	i	i	i
c1ccc2nc(N3CCN(Cc4ccc5c(c4)OCO5)CC3)cnc2c1	i	i	i	i	i	i	nt	nt
CC(=O)OCCN(CCCn1c(-c2ccncc2)nc2ccccc21)c1nc(CN2CCCCC2)cs1	i	i	i	i	8.4	i	i	i
Cc1ccc(CNS(=O)(=O)c2cc3c(cc2C)NC(=O)CO3)cc1	i	i	i	i	i	i	nt	nt
O=C(CSc1nc(C(F)(F)F)cc(=O)[nH]1)N1CCCC1	i	i	i	i	i	i	nt	nt
Cc1ccc2c(c1)c(=O)c1c3n2CCN(C(=O)CCl)C3CC1 (stereo not drawn)	i	i	i	i	9.4	i	i	i
